Compounds without any hit were thinned out: in the full panel of roughly 83,000, 20% have a hit.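 Single-concentration screen, 48 h exposure, 96-well plates. Endpoint: percent growth. Below 10 = active.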 Values without a mark were called inactive. Activity calls are given as the source filed them.

The test system of this assay is HL-60(TB) leukemia. The assay can be described thus: NCI-60 one-dose screen, 48 h (100 = growth as untreated, 0 = no growth, -100 = all killed). To be noted: 10 µM unless noted.
For the molecule `C=C(C)[C@@H]1CC[C@]2(C(=O)OCCOCCOCC[P+](c3ccccc3)(c3ccccc3)c3ccccc3)CC[C@]3(C)[C@H](CC[C@@H]4[C@@]5(C)CC[C@H](OC(=O)C(Cl)Cl)C(C)(C)[C@@H]5CC[C@]43C)[C@@H]12`, the growth is -47.8% (active).

Consider `O=C(COCc1c(-c2ccccc2)no[n+]1[O-])Nc1nc(-c2ccc(Cl)cc2)cs1`, for which the growth was 119%.

As for `O=C(Nc1cccc(-n2cc(-c3ccncc3)c(-c3cc(O)cc(Cl)c3)n2)c1)Nc1ccc(Cl)c(Cl)c1`, the growth is -23.4% (active). To `O=S(=O)(Nc1ccc2ccccc2c1)N1CCCCC1` belongs 85.1%. Turning to `Cc1c(N(C)CS(=O)(=O)O)c(=O)n(-c2ccccc2)n1C`, the growth was 96%.

As to `O=C(Nc1ccc(Br)cc1)C1=NCCCCN1`, the growth was 98%. Turning to `COc1ccc(C(=O)N2C=Cc3ccccc3C2C#N)cc1` (stereo not given), the growth is 66.5%. To `C=C(C)[C@@H]1CC[C@]2(C(=O)N3CCN(C)CC3)CC[C@]3(C)[C@H](CC[C@@H]4[C@@]5(C)C/C(=C/c6ccncc6)C(=O)C(C)(C)[C@@H]5CC[C@]43C)[C@@H]12` belongs -21.7% (active); to `COc1cc(-c2nc3c(c(C)nc4c3nnn4-c3ccccc3)c(=O)o2)cc(OC)c1OC`, 105%. On to `CCOC(=O)c1ccccc1NC(c1ccccc1)c1ccc2cccnc2c1O` (stereo not given), for which the growth was 3.54% (active). As to `O=C1OCC2=C1C(c1cccc(Cl)c1)c1cc3c(cc1N2CCO)CCC3` (stereo not given), the growth was -26.3% (active). Under `COc1cc2c(cc1OC)-c1cc(OC)c(OC)cc1C(CN(C)C)C2` (stereo not given) stands 69.8% [100 µM].

Take `CCCCn1c(=O)c(-c2cc(-c3ccc(Cl)cc3)nc(-c3ccc(Cl)cc3)c2)cc2ccc(Cl)cc21`: the growth is 100%. For `CCCCCCCCCCCCCCCCCCSC(=N)N`, the growth is 46%. For `COc1ccc(/C=C/c2ccc3ccccc3n2)c(OC)c1`, the growth was 40.7%.

Consider `COc1ccc(CCN2CCCn3c2nc2ccccc2c3=O)cc1`, for which the growth was -5.2% (active). Turning to `COc1cc(-c2nc3ccc(C)cc3[nH]2)ccc1OCC(=O)N=Nc1c(O)[nH]c2ccccc12`, the growth was -34.3% (active). In the case of `O=C1C(=O)c2ccc(Br)cc2-c2cc(Br)ccc21`, the growth was -14.5% (active). Consider `c1ccc2c(c1)OC1OC2Oc2ccccc21`, for which the growth was 80%.

Regarding `COc1cc(C(=O)c2cc(C)c3[nH]c4ccc(O)cc4c3c2C)cc(OC)c1OC`, the growth was -13.7% (active). Under `COc1cc(NC(=O)c2cccc(-c3cc(=O)c4c(OC)c(OC)c(OC)cc4o3)c2)cc(OC)c1OC` stands 36%. As to `COc1ccc(CCN2CC=Cn3c2nc2ccccc2c3=O)cc1`, the growth is -8.02% (active). As for `CCN(CC)CCCC(C)Nc1ccc2cc(OC)ccc2n1` (stereo not given), the growth is 126%.

Turning to `C#Cc1ccc(-n2c(/C=C/c3ccc4ccccc4c3)nc3ncccc3c2=O)cc1`, the growth was -2.99% (active).

Take `COc1cc(Cn2cc(F)c(=O)[nH]c2=O)cc(OC)c1`: the growth was 104% [50 µM]. `O=C1CN(Cc2ccc(C(=O)NO)cc2)C(=O)[C@@H](Cc2ccccc2)N1`: the growth is 130%.

Consider `CCN(CC)CCSCCCNc1c(C)cnc2cc(Cl)ccc12`, for which the growth was 69.1%. In the case of `Clc1ccc(Cl)c(N=Cc2ccc3c(c2)OCO3)c1`, the growth is 102%. `N#Cc1ccc(-n2nnc3ccccc32)cc1C#N`: the growth is 108%. In the case of `CCCCCCCC(=O)SCC/C=C/[C@@H]1CC(=O)NCc2cccc(n2)CN(Cc2ccc(Cl)cc2)CC(=O)N[C@@H](C(C)C)C(=O)O1`, the growth was 13%. Take `COc1ccc(N=Nc2nccs2)c(O)c1`: the growth was -32.2% (active).

In the case of `COc1cc(-c2cc(/C=C/C(=O)c3ccc(N)cc3)[nH]n2)cc(OC)c1OC`, the growth was 13.2%. In the case of `CC(C)(C)CC(C)(C)N(CSc1ccc(Cl)cc1)CSc1ccc(Cl)cc1`, the growth was -35.3% (active).

In the case of `COc1ccc(C2CC(c3ccc(Nc4ccnc5cc(Cl)ccc45)cc3)=NN2C=O)cc1` (stereo not given), the growth was -42.6% (active). As to `COc1ccc2c(c1)c(-c1nc(-c3cn(C)c4ncccc34)cs1)cn2CCN`, the growth is 55.7%. Under `CCN(CC)c1ccc2cc(C(Nc3ccc(Br)c(C(F)(F)F)c3)c3nnnn3C(C)(C)C)c(=O)oc2c1` (stereo not given) stands 93%; under `Brc1ccc(Nc2nc(Nc3cnc4ccccc4c3)c3[nH]cnc3n2)cc1`, 92.9%. Under `COc1cc(OC)c2cc(C(=O)O)c(=O)oc2c1` stands 66%. As to `C[C@]12C=CC(=O)C=C1[C@@H](F)C[C@@H]1[C@@H]2[C@@H](O)C[C@@]2(C)[C@H]1CC[C@]2(O)C(=O)CO`, the growth is 107%. Consider `CCN1CCN(c2nc3ccccc3c3c(=O)c4cc(F)ccc4sc23)CC1`, for which the growth is 104%.

The record behind these values is PubChem BioAssay (NCI).
